Screens as filed in PubChem BioAssay.
Shown are actives, neighbours in structure and some others; about 1.2% of the full set was active somewhere.
RGS8-Gao = RGS8-Galphao binding modulators, primary screen, biochemical, multiplexed bead flow cytometry; hit rate 0.34% among 220,000; AID 1423, 2008; Guanine nucleotide-binding protein G(o) subunit alpha (Homo sapiens), P09471; response (percent of control binding), % at 10 µM; actives lie on both sides; in the data active = response below about 60% or above about 140%; inactive = in between;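 note: Galphao activated as the GDP aluminium fluoride complex binding bead-coupled RGS8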
Target sequence (P09471 whole entry, looked up): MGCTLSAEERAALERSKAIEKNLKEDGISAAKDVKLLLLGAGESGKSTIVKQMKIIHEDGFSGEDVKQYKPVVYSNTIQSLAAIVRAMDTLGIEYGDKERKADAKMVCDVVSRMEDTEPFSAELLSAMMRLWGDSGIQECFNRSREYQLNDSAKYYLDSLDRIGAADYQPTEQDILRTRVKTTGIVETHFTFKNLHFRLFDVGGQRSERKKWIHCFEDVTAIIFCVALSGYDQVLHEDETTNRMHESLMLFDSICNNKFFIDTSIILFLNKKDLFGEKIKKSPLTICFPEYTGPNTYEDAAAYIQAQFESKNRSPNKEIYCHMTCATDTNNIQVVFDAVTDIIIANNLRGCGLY
RGS16-Gao = modulators of RGS16 binding to Galphao, primary screen, biochemical, human proteins, multiplexed bead flow cytometry. AID 1441, 2008. hit rate 0.38% among 220,000. bead-based flow cytometry RGS16-Galphao binding, fluorescence; actives lie on both sides. Regulator of G-protein signaling 16 (Homo sapiens) + Guanine nucleotide-binding protein …. binding response (% of control), % at 10 µM;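 note: Galphao activated by GDP with aluminum fluoride before binding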
Target sequence (O15492 whole entry, looked up): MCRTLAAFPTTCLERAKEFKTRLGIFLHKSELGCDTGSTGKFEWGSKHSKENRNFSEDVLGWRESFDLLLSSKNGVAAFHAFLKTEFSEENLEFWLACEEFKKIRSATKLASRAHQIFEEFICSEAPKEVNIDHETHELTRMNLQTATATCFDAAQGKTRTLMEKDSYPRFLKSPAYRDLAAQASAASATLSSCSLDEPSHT
Target sequence (P09471 whole entry, looked up): as the sequence (P09471 whole entry, looked up) above
RGS7-Gao = RGS7-Galphao binding modulators, primary screen, biochemical, multiplexed bead flow cytometry | Guanine nucleotide-binding protein G(o) subunit alpha (Homo sapiens), P09471 | actives lie on both sides | binding response (% of control), % at 10 µM | hit rate 0.35% among 220,000 | AID 1439, 2008; in the data active = binding response below about 49% or above about 150%; inconclusive = no clear call, values can overlap the other calls; inactive = in between;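 note: fluorescent Galphao held in activated GDP-AlF4 state binding bead-coupled RGS7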
RGS4-Gao reg = modulators of RGS4 binding to Galphao, primary screen, biochemical, multiplexed bead flow cytometry. actives lie on both sides. binding response (% of control), % at 10 µM. hit rate 0.33% among 220,000; in the data active = binding response below about 49% or above about 150%; inactive = in between;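 note: fluorescent Galphao activated with aluminum fluoride binding bead-coupled RGS4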
Avidin bead fluor = green autofluorescence of compounds with avidin beads – biophysical, 488/530 nm, flow cytometry, artefact control, profiling panel; compound fluorescence 488/530 nm; active compounds read high; fluorescence (KMESF) at 10 µM; hit rate 0.38% among 220,000; AID 1775, 2009; in the data active = fluorescence above about 47
GSH fluor = compound fluorescence on glutathione beads, profiling panel, artefact control, biophysical, 488/530 nm, flow cytometry; GSH beads flow cytometry, compound fluorescence 488/530 nm; active compounds read high; hit rate 0.25% among 190,000; AID 1776, 2009; fluorescence (KMESF) at 10 µM; in the data active = fluorescence above about 89;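 note: glutathione beads carrying GST-tagged Bcl family fusion proteins plus one bare bead set; values are compound well signal with DMSO vehicle wells as background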
RGS4-Gao HTS = modulators of RGS–Galpha-o binding, primary screen, biochemical, multiplexed beads, flow cytometry, RGS4/7/8/16/19; multiplexed bead flow cytometry; hit rate 99% among 1,600; shares compounds with RGS16-Gao; RGS4–Galpha-o binding response, % at 10 µM; AID 1504, 2009;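 note: fluorescently labeled Galpha-o bound to GDP with aluminium fluoride binding biotinylated RGS beads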
Biotin-avidin = disruption of biotin probe capture by avidin, counter-screen for RGS protein interaction modulators, biochemical, flow cytometry, bead-based; inhibition, % at 10 µM; streptavidin beads, fluorescein-biotin binding; 1,700 tested, under 10 active; AID 1783, 2009; shares compounds with RGS16-Gao;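 active = inhibition above 50%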;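 note: median green fluorescence of gated singlet beads compared with DMSO control wells; 0% = DMSO wells and 100% = complete loss of bead fluorescence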
RGS8-Gao confirm = RGS8-Galphao binding modulators, confirmation, biochemical, multiplexed bead flow cytometry, single concentration; shares compounds with RGS16-Gao; bead-based flow cytometry RGS8-Galphao binding, fluorescence; actives lie on both sides; binding response (% of control), % at 10 µM; hit rate 3% among 1,700; AID 1836, 2009; in the data active = binding response below about 72% or above about 130%; inactive = in between;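 note: Galphao activated as GDP AlF4 complex before binding bead RGS8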
RGS7-Gao single = RGS7-Galphao binding modulators, confirmation, biochemical, multiplexed bead flow cytometry, single concentration; shares compounds with RGS16-Gao; bead-based flow cytometry RGS7-Galphao binding; actives lie on both sides; response (percent of control binding), % at 10 µM; hit rate 7.8% among 1,700; AID 1837, 2009; in the data active = response below about 75% or above about 130%; inactive = in between;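 note: fluorescent Galphao activated with GDP and aluminum fluoride binding bead-coupled RGS7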
RGS16-Gao single = modulators of RGS16-Galphao protein binding, confirmation, biochemical, single concentration, multiplexed bead flow cytometry | shares compounds with RGS16-Gao | hit rate 4% among 1,700 | response (% of control binding), % at 10 µM | AID 1838, 2009 | bead-based flow cytometry; actives lie on both sides; in the data active = response below about 74% or above about 130%; inactive = in between;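 note: Galphao activated as the GDP aluminium fluoride complex binding bead-coupled RGS16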
RGS4-Gao confirm = modulators of RGS4-Galphao protein binding, confirmation, biochemical, single concentration, multiplexed bead flow cytometry; hit rate 4% among 1,700; binding response (% of control), % at 10 µM; shares compounds with RGS16-Gao; actives lie on both sides; in the data active = binding response below about 74% or above about 130%; inactive = in between
RGS19-Gao conf = regulators of RGS19-Galphao binding, confirmation, biochemical, single point, multiplexed bead flow cytometry; hit rate 5% among 1,700; response (percent of control binding), % at 10 µM; bead-based flow cytometry RGS19-Galphao binding; actives lie on both sides; shares compounds with RGS16-Gao; in the data active = response below about 50% or above about 160%; inactive = in between;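 note: 100% = no compound control and 0% = blank background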
An asterisk follows results filed as active; i = inactive; ? = inconclusive; . = not tested or not shown; [ ] = dose if it differs, or a comment. Unless noted, the rule behind the calls is not given here.

SMILES | RGS8-Gao | RGS16-Gao | RGS7-Gao | RGS4-Gao reg | Avidin bead fluor | GSH fluor | Biotin-avidin | RGS8-Gao confirm | RGS7-Gao single | RGS16-Gao single | RGS4-Gao confirm | RGS19-Gao conf | others
CC(=O)c1ccc(-n2c(SCC(=O)c3c[nH]c4ccccc34)nc3ccccc3c2=O)cc1 | 113.0 | 444.0 | 184.2*[activator] | 179.3*[activator] | 2389* | 12 | 2.4 | 108.3 | 110.1 | 105.6 | 105.8 | 97.3
C=CCc1cccc(/C=N/NC(=O)c2ccccc2OC)c1O | 98.4 | 96.4 | 97.2 | 96.0 | 5 | 11 | . | . | . | . | . | .
CCOC(=O)c1c(NC(=O)CCNCc2ccco2)sc2c1CCC2 | 108.3 | 109.8 | ? | 110.6 | 5 | . | . | . | . | . | . | .
N#CCSc1nnc2sc3ccccc3n12 | 103.7 | 101.3 | 98.3 | 101.6 | 6 | 23 | . | . | . | . | . | .
O=C(Cc1c[nH]c2ccccc12)N/N=C/c1ccc(F)cc1 | 77.9 | 21.1* | 87.5 | 92.1 | 7 | 14 | 0.6 | 104.0 | 99.4 | 103.0 | 104.8 | 101.8 | RGS4-Gao HTS=92.1*
Cc1ccc(-n2c(SCC(=O)NCc3ccco3)nc3c([nH]c4ccccc43)c2=O)cc1 | 6.5* | -4.2* | -10.8* | -3.0* | -1 | 17 | 0.7 | 111.2 | 118.8 | 110.6 | 113.1 | 106.0
O=[N+]([O-])c1ccc2c(c1)[nH]c(=S)n2-c1ccccc1 | 87.0 | 67.2 | 124.1 | 100.6 | 7 | 17 | . | . | . | . | . | .
CCOC(=O)C1CCCN(c2c(NCCc3ccc(Cl)cc3)c(=O)c2=O)C1 (stereo not drawn) | 99.1 | 101.4 | ? | 101.2 | 5 | . | . | . | . | . | . | .
Cc1nc2ccccc2c(=O)n1/N=C/c1ccncc1 | . | . | 135.2 | 132.0 | . | 31 | 0.2 | 102.3 | 112.2 | 103.2 | 106.3 | 109.4
CCOC(=O)Cc1csc(NC(=O)NC2(C(F)(F)F)Oc3cc(Cl)c(Cl)cc3O2)n1 | 98.0 | 97.0 | 97.1 | 96.9 | 12 | 35 | . | . | . | . | . | .
Cc1nn(C(=O)c2cccs2)c(C)c1CN1C(=O)c2ccccc2C1=O | 101.9 | 100.7 | 95.5 | 103.9 | 7 | 40 | . | . | . | . | . | .
Cc1cc(C)n(-c2nc3ccccc3c(=O)n2OCC(=O)N(C)C)n1 | 100.7 | 99.2 | 102.9 | 102.5 | 33 | 14 | . | . | . | . | . | .
Cc1ccc(CSCCC(=O)NCCc2ccc(Cl)cc2)cc1 | 112.0 | 212.1 | 211.7*[activator] | 188.2*[activator] | 121* | 17 | 1.7 | 95.0 | 94.9 | 95.1 | 96.7 | 86.6
CCC(C)(C)NC(=O)CN(C(=O)c1snc(C(N)=O)c1N)c1ccc2c(c1)OCCO2 | 99.4 | 96.8 | 100.6 | 97.3 | 29 | 24 | . | . | . | . | . | .
Cc1noc(C)c1CSc1ncnc2sc(C)c(C)c12 | 104.1 | . | . | 101.7 | . | 46 | -0.8 | 102.1 | 98.2 | 101.5 | 102.8 | 95.7
CN1C(=O)CSc2ccc(NC(=O)N3CCC(N4CCCCC4)CC3)cc21 | 127.4 | 278.5*[activator] | 109.9 | 109.4 | 4 | 59 | -4.7 | 97.6 | 64.4* | 77.1 | 76.7 | 64.9 | RGS4-Gao HTS=109.4*
COc1ccc(NS(=O)(=O)c2cc([N+](=O)[O-])ccc2N/N=C\c2c(C)[nH]c3ccccc23)cc1 | 110.4 | 144.9 | 136.0 | 150.7*[activator] | 51* | 19 | -0.1 | 101.1 | 158.9*[activator] | 116.6 | 128.4*[activator] | 199.2*[activator]
O=C(CNCc1ccc(F)cc1)Nc1ccccc1[N+](=O)[O-] | 93.6 | 87.5 | 98.9 | 99.6 | 7 | 14 | . | . | . | . | . | .
CCSC1=C(C#N)C2(CCCCC2)C(C#N)C(=O)N1 (stereo not drawn) | 94.2 | 90.1 | 87.8 | 90.8 | 6 | 13 | . | . | . | . | . | .
CN(c1ccccc1)S(=O)(=O)c1cccc(NC(=O)CN2CCCc3ccccc32)c1 | 117.6 | 177.9*[activator] | ? | 141.1 | 27 | . | 1.2 | 101.8 | 130.9*[activator] | 112.1 | 113.4 | 133.7 | RGS4-Gao HTS=141.1*
COc1ccc(CCNC(=O)Cn2cnc3scc(-c4ccccc4)c3c2=O)cc1OC | 101.9 | 101.5 | 95.2 | 103.0 | 9 | 13 | . | . | . | . | . | .
Oc1c(Br)cc(Br)cc1/C=N/N1CCN(Cc2ccccc2)CC1 | 100.9 | 103.1 | 171.8*[activator] | 112.1 | 107* | 17 | -0.9 | 104.1 | 101.3 | 105.0 | 102.3 | 99.5 | RGS4-Gao HTS=112.1*
COc1cccc(CC2(CO)CCN(Cc3cccn3-c3cccnc3)CC2)c1 | 99.9 | 101.7 | 100.3 | 99.5 | 9 | 52 | . | . | . | . | . | .
Cc1ccc(S(=O)(=O)N2CCC(C(=O)N3CCC[C@H]3C(=O)NC3CCS(=O)(=O)C3)CC2)cc1 (stereo partly drawn) | 78.6 | -64.6* | 90.5 | 85.1 | 15 | 11 | 0.4 | 101.2 | 97.8 | 97.7 | 99.5 | 112.2 | RGS4-Gao HTS=85.1*
OC(COc1ccc(CN2CCCCO2)cc1)CN1CCCCC1 (stereo not drawn) | 96.3 | 94.7 | 95.4 | 96.0 | 11 | 11 | . | . | . | . | . | .
Cc1[nH]c2ccccc2c1/C=N/NC(=O)CNC(=O)c1cccs1 | 97.7 | 105.5 | ? | 89.1 | 9 | . | . | . | . | . | . | .
Cc1ccc2[nH]c(=O)c(CN(Cc3ccco3)C(=O)CN3CCCC(C)C3)cc2c1 (stereo not drawn) | 102.2 | 108.5 | 100.0 | 100.2 | 10 | 30 | . | . | . | . | . | .
O=C1c2ccccc2C(=O)N1CCCCN(C(=O)c1cc([N+](=O)[O-])cc([N+](=O)[O-])c1)c1ccc(Cl)cc1 | 70.9 | 15.6* | 88.7 | 90.9 | 10 | 5 | i | 102.3 | 102.2 | 110.4 | 103.9 | 120.3 | RGS4-Gao HTS=90.9*
